This note sets out measurements from PubChem BioAssay (NCI).

Experiment [1] in a line: NCI Yeast Anticancer Drug Screen. Data for the rad50 strain (AID 155).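 Note: 0% = growth of vehicle-only cultures of the same strain.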 As to conditions: S. cerevisiae rad50 strain growth inhibition, hits give high values. The method, boiled down: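 Inhibition values express reduced yeast growth in compound-treated cultures relative to vehicle-treated controls.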
Experiment [2] in a line: NCI Yeast Anticancer Drug Screen. Data for the mec2-1 strain (AID 157). The settings on record: S. cerevisiae mec2-1 strain, hits give high values. The procedure, abridged:
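Using mec2-1 yeast: add compound, measure growth, express inhibition versus vehicle-treated cultures.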

A short description of experiment [3]: NCI Yeast Anticancer Drug Screen. Data for the cln2 rad14 strain (AID 165).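 Note: 0% = growth equal to vehicle treated cultures.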 The settings on record: S. cerevisiae cln2 rad14 strain, hits give high values. The procedure, abridged:
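Yeast strain cln2 rad14, bearing defects in cell cycle control and DNA repair, serves as the test system; values reflect growth inhibition compared with vehicle.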

Experiment [4] can be described thus: NCI Yeast Anticancer Drug Screen. Data for the bub3 strain (AID 167). As to conditions: S. cerevisiae bub3 mutant strain, hits give high values. The method, boiled down:
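Steps: expose the mutant yeast strain to compound; grow alongside vehicle-treated cultures; measure growth; express inhibition against the vehicle cultures.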

Experiment [5] in a line: NCI Yeast Anticancer Drug Screen. Data for the mlh1 rad18 strain (AID 175). As to conditions: S. cerevisiae mlh1 rad18 strain growth inhibition, hits give high values. The procedure, abridged: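 Steps: expose repair-defective yeast to compound; measure growth; express inhibition against vehicle-treated controls.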
Experiment [6] in a line: NCI Yeast Anticancer Drug Screen. Data for the sgs1 mgt1 strain (AID 161).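 Note: 0% = growth of cultures given vehicle only.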 As to conditions: S. cerevisiae sgs1 mgt1 strain, hits give high values. The procedure, abridged:
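Percent growth inhibition was derived by comparing compound-exposed mutant yeast with vehicle-exposed cultures. The strain carries alterations in DNA damage repair.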

Where [7] appears, read: at 5.0 µM (retest, dose inferred, filed as 0.5).
Where [8] appears, read: at 50.0 µM (retest, dose inferred, filed as 5.0).

“And” between values parts separate entries of the source, which are not always exact repeats. Equal entries are not always repeated. This is part of a sample that, as a whole, favours compounds with a hit. Of some 79,000 tested, about 15% had one in any assay. A number with no mark means an inactive call. The source made the active and inactive calls. Cut-off read from the data, not from the text of the source: active = growth inhibition above about 70%; inactive = the rest.

Consider `CCOC(=O)C(=Cc1ccc(OC)cc1)C(=O)OCC`, for which the growth inhibition in experiment [1] (setting [7]) was 0%; in experiment [1] (setting [8]), 62%; in experiment [1] (at 50.0 µM), 39.6%; in experiment [2] (setting [7]), -1%; in experiment [2] (setting [8]) it was 70% (active); in experiment [2] (at 50.0 µM), 52.4%. Moreover, the growth inhibition was 1% in experiment [3] (setting [7]); 57% in experiment [3] (setting [8]); 5.95% in experiment [3] (at 50.0 µM); 18% in experiment [4] (setting [7]); 86% (active) in experiment [4] (setting [8]); 68.8% in experiment [4] (at 50.0 µM). Besides, the growth inhibition was -1% in experiment [5] (setting [7]), 77% (active) in experiment [5] (setting [8]) and 66.5% in experiment [5] (at 50.0 µM).

For the compound `C=C1C(=O)O[C@@H]2CC(CO)=C([C@@H](C)CCCO)[C@@H](OC(=O)/C(C)=C\C)[C@H]12`, the growth inhibition in experiment [1] (setting [7]) was 3%; in experiment [1] (setting [8]), 10%; in experiment [1] (at 50.0 µM), 92.2% (active); in experiment [2] (setting [7]), 5%; in experiment [2] (setting [8]), 33%; in experiment [2] (at 50.0 µM), 94.3% (active). The growth inhibition in experiment [3] (setting [7]) is 1%; in experiment [3] (setting [8]), 6%; in experiment [3] (at 50.0 µM), 92.2% (active); in experiment [4] (setting [7]) it was 9%; in experiment [4] (setting [8]), 65%; in experiment [4] (at 50.0 µM) it was 92.8% (active). The growth inhibition was -2% in experiment [5] (setting [7]), 29% in experiment [5] (setting [8]) and -33.3% in experiment [5] (at 50.0 µM).

In the case of `C=CCNC(=S)N/N=C(/c1ccccn1)C(C)C`, the growth inhibition in experiment [1] (setting [7]) is 1%; in experiment [1] (setting [8]), 40%; in experiment [1] (at 50.0 µM) it was 89.8% (active); in experiment [2] (setting [7]), -1%; in experiment [2] (setting [8]), 36%; in experiment [2] (at 50.0 µM) it was 98.5% (active). Further, the growth inhibition is -2% in experiment [6] (setting [7]); 80% (active) in experiment [6] (setting [8]); 96.9% (active) in experiment [6] (at 50.0 µM); -2% in experiment [4] (setting [7]); 41% in experiment [4] (setting [8]); 96.3% (active) in experiment [4] (at 50.0 µM). The values for the growth inhibition in experiment [5] (setting [7]), in experiment [5] (setting [8]) and in experiment [5] (at 50.0 µM) were -2%, 69% and 96% (active), respectively.

As to `Nc1ccc(S(=O)(=O)O)c2ccccc12`, the growth inhibition was -17.7% and -12.8% and 15.7% in experiment [1] (at 50.0 µM); -18.1% and 3.25% and 3.85% in experiment [2] (at 50.0 µM); -10.4% and -28.8% and 7.35% in experiment [6] (at 50.0 µM); 6.25% and -52.1% and -17.6% in experiment [3] (at 50.0 µM); -1.95% and -17.8% and 7.6% in experiment [4] (at 50.0 µM); -12.8% and -40% and 8.1% in experiment [5] (at 50.0 µM).

Take `C=CCOC(=O)C(O)C(CC)CCCCC` (configuration not stated): the growth inhibition is 25% in experiment [1] (setting [7]); 92% (active) in experiment [1] (setting [8]); 52.9% in experiment [1] (at 50.0 µM); 0% in experiment [2] (setting [7]); 87% (active) in experiment [2] (setting [8]); 46% in experiment [2] (at 50.0 µM). Further, the growth inhibition in experiment [6] (setting [7]) is 9%; in experiment [6] (setting [8]), 89% (active); in experiment [6] (at 50.0 µM) it was 76.7% (active); in experiment [4] (setting [7]), 16%; in experiment [4] (setting [8]), 91% (active); in experiment [4] (at 50.0 µM), 54.4%. The growth inhibition in experiment [5] (setting [7]) is 17%; in experiment [5] (setting [8]), 92% (active); in experiment [5] (at 50.0 µM), -3.3%.

As for `NC(=O)c1c(Cl)nc2n1CCS2`, the growth inhibition in experiment [1] (setting [7]) is 1%; in experiment [1] (setting [8]) it was 0%; in experiment [1] (at 50.0 µM), 13.8%; in experiment [2] (setting [7]), 0%; in experiment [2] (setting [8]), -2%; in experiment [2] (at 50.0 µM) it was -17.4%. Besides, the growth inhibition in experiment [6] (setting [7]) was -2%; in experiment [6] (setting [8]), 1%; in experiment [6] (at 50.0 µM), -1.3%; in experiment [4] (setting [7]), -3%; in experiment [4] (setting [8]) it was -5%; in experiment [4] (at 50.0 µM), -4.2%. Moreover, the growth inhibition in experiment [5] (setting [7]) is 4%; in experiment [5] (setting [8]) it was 1%; in experiment [5] (at 50.0 µM) it was 0.15%.

`NCC(=O)NC(CO)C(=O)O` (configuration not stated): the growth inhibition in experiment [1] (at 50.0 µM) was -8.05% and -12.9% and -12.8%; in experiment [2] (at 50.0 µM), -10.5% and -5.1% and -4.35%; in experiment [6] (at 50.0 µM) it was -12.2% and -2.65% and -3.75%; in experiment [3] (at 50.0 µM) it was -34.1% and -5.75% and -10.1%; in experiment [4] (at 50.0 µM) it was -24.7% and -11.4% and -3.6%; in experiment [5] (at 50.0 µM) it was -3.35% and -12.8% and -9.4%.

For the compound `CCCCCCCCCCCCCCCCCCOP(=O)([O-])OCC[N+](C)(C)C`, the growth inhibition in experiment [1] (setting [7]) was 14%; in experiment [1] (setting [8]), 99% (active); in experiment [1] (at 50.0 µM), 90.5% (active); in experiment [2] (setting [7]), -2%; in experiment [2] (setting [8]), 99% (active); in experiment [2] (at 50.0 µM), 92% (active). The growth inhibition is 15% in experiment [3] (setting [7]); 89% (active) in experiment [3] (setting [8]); 89.5% (active) in experiment [3] (at 50.0 µM); 7% in experiment [4] (setting [7]); 99% (active) in experiment [4] (setting [8]); 90.3% (active) in experiment [4] (at 50.0 µM). For the same compound, the growth inhibition in experiment [5] (setting [7]) is 10%; in experiment [5] (setting [8]), 99% (active); in experiment [5] (at 50.0 µM) it was 91.6% (active).

On to `O=S(=O)(Nc1ccc(Cl)cc1)c1ccccc1`, for which the growth inhibition in experiment [1] (setting [7]) is -3%; in experiment [1] (setting [8]), 50%; in experiment [1] (at 50.0 µM), 76.5% (active); in experiment [2] (setting [7]), -14%; in experiment [2] (setting [8]), 32%; in experiment [2] (at 50.0 µM), 46%. Besides, the growth inhibition in experiment [3] (setting [7]) is -9%; in experiment [3] (setting [8]), 81% (active); in experiment [3] (at 50.0 µM), 20.9%; in experiment [4] (setting [7]), -8%; in experiment [4] (setting [8]) it was 56%; in experiment [4] (at 50.0 µM), 53.9%. Besides, the values for the growth inhibition in experiment [5] (setting [7]), in experiment [5] (setting [8]) and in experiment [5] (at 50.0 µM) were -5%, 63% and 45.5%, respectively.
